From PubChem BioAssay
Results filed as inconclusive are left out. Calls of active or inactive are those of the source.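 Rule for the calls, unless noted: active = normalized viability below 100% at a tested concentration; inactive = the rest.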

Tests used:
[1] = viability loss in pontine glioma line – cell-based, SU-DIPG-XVII, MIPE5.0, CellTiter-Glo, qHTS, dose response (AID 1347060; cut-off not given, nearly all actives have AC50 up to about 26 µM;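 for AC50: cells exposed to compound for 48 hours before viability readout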); settings: CellTiter-Glo ATP luminescence
[2] = viability loss in pontine glioma line – cell-based, JHH-DIPG-1, MIPE4.0, CellTiter-Glo, qHTS, dose response (AID 1347062; cut-off not given, nearly all actives have AC50 up to about 27 µM;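 for AC50: cells exposed to compound for two days before readout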); settings: JHH-DIPG-1 viability, CellTiter-Glo ATP luminescence
[3] = viability loss in pontine glioma line – cell-based, SU-DIPG-XIII, MIPE5.0, CellTiter-Glo, qHTS, dose response (AID 1347064; cut-off not given, nearly all actives have AC50 up to about 23 µM;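 for AC50: cells exposed to compound for 48 hours before the viability read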); settings: CellTiter-Glo ATP luminescence
[4] = viability loss in pontine glioma line – cell-based, SU-DIPG-XXV, MIPE5.0, CellTiter-Glo, qHTS, dose response (AID 1347065; cut-off not given, nearly all actives have AC50 up to about 26 µM;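 note: cells exposed to compound for 48 hours before ATP readout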); settings: CellTiter-Glo ATP luminescence
[5] = growth inhibition of DIPG cells – cell-based, MIPE4.0 library, CellTiter-Glo luminescence, qHTS (AID 1347066; cut-off not given, nearly all actives have AC50 up to about 30 µM;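 note: cells exposed to compound for 48 hours before readout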); settings: SU-DIPG-VI viability, CellTiter-Glo ATP luminescence
[6] = JHH-DIPG-1 glioma cell viability, MIPE5.0 library, CellTiter-Glo luminescence, qHTS (AID 1347067; cut-off not given, nearly all actives have AC50 up to about 26 µM;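 note: cells exposed to compound for 48 hours before readout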); settings: JHH-DIPG-1 glioma viability, CellTiter-Glo ATP luminescence
[7] = growth inhibition of DIPG cells – cell-based, MIPE5.0 library, qHTS (AID 1347068; cut-off not given, nearly all actives have IC50 up to about 30 µM;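 for IC50: cells exposed to compound for 48 hours before viability readout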); settings: SU-DIPG-XXV viability
[8] = viability loss with induced miR-34 in A549 – imaging, A549 dox-inducible miR-34, nuclei and caspase counts, primary screen (AID 1347080;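 active = compounds whose cell count with miR-34 switched on is under 0.7 times the count with it off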); settings: A549 miR-34 inducible, Hoechst nuclei count, 48 h
[9] = MELAS cybrid and Rieske KO viability enhancers – cell-based, MELAS cybrids, Rieske KO mouse fibroblasts, CellTiter-Glo, primary screen (AID 1508586;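 active = mean z-score across replicates of 1.96 or higher in either the MELAS or the Rieske mutant cell line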;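 note: z relative to plate mean and SD of compound and empty wells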); settings: low glucose
[10] = compounds altering HSF1 focus formation in cells – imaging, Selleck Cancer Library (AID 1347162; in the data active = plate-normalised HSF1 focus index below about 0.46); settings: human cells, HSF1 nuclear foci imaging, at 10 µM; SSMD: measured here: HSF1 foci SSMD mean; cell count: measured here: cell number; plate-normalised HSF1 focus index: stronger effect = lower value
[11] = drug combination growth inhibition, ovarian cancer – cell-based, oncology-focused library, rucaparib conditional, profiling panel (AID 1508598); settings: patient-derived ovarian cancer cells, CellTiter-Glo viability, 144 h, stronger effect = lower value
[12] = stronger effect = lower value, cell number ratio, induced over uninduced
[13] = measured here: relative caspase fold change +Dox/-Dox
[14] = measured here: total cells with miR-34 induction, stronger effect = lower value
[15] = measured here: total cells without miR-34 induction
[16] = MELAS cybrid survival, CellTiter-Glo 48 h, stronger effect = higher value
[17] = Rieske KO mouse fibroblast survival, CellTiter-Glo 72 h
[18] = at 0.000305 µM, OCI-C5x cells, with rucaparib 10 µM, 100% = cells with rucaparib alone
[19] = at 0.000305 µM, OCI-C5x cells, without rucaparib
[20] = at 0.000305 µM, OCI-P5x cells, with rucaparib 20 µM, 100% = cells with rucaparib alone
[21] = at 0.000305 µM, OCI-P5x cells, without rucaparib
[22] = at 0.00122 µM, OCI-C5x cells, with rucaparib 10 µM, 100% = cells with rucaparib alone
[23] = at 0.00122 µM, OCI-C5x cells, without rucaparib
[24] = at 0.00122 µM, OCI-P5x cells, with rucaparib 20 µM, 100% = cells with rucaparib alone
[25] = at 0.00122 µM, OCI-P5x cells, without rucaparib
[26] = at 0.00488 µM, OCI-C5x cells, with rucaparib 10 µM, 100% = cells with rucaparib alone
[27] = at 0.00488 µM, OCI-C5x cells, without rucaparib
[28] = at 0.00488 µM, OCI-P5x cells, with rucaparib 20 µM, 100% = cells with rucaparib alone
[29] = at 0.00488 µM, OCI-P5x cells, without rucaparib
[30] = at 0.0195 µM, OCI-C5x cells, with rucaparib 10 µM, 100% = cells with rucaparib alone
[31] = at 0.0195 µM, OCI-C5x cells, without rucaparib
[32] = at 0.0195 µM, OCI-P5x cells, with rucaparib 20 µM, 100% = cells with rucaparib alone
[33] = at 0.0195 µM, OCI-P5x cells, without rucaparib
[34] = at 0.0781 µM, OCI-C5x cells, with rucaparib 10 µM, 100% = cells with rucaparib alone
[35] = at 0.0781 µM, OCI-C5x cells, without rucaparib
[36] = at 0.0781 µM, OCI-P5x cells, with rucaparib 20 µM, 100% = cells with rucaparib alone
[37] = at 0.0781 µM, OCI-P5x cells, without rucaparib
[38] = at 0.313 µM, OCI-C5x cells, with rucaparib 10 µM, 100% = cells with rucaparib alone
[39] = at 0.313 µM, OCI-C5x cells, without rucaparib
[40] = at 0.313 µM, OCI-P5x cells, with rucaparib 20 µM, 100% = cells with rucaparib alone
[41] = at 0.313 µM, OCI-P5x cells, without rucaparib
[42] = at 1.25 µM, OCI-C5x cells, with rucaparib 10 µM, 100% = cells with rucaparib alone
[43] = at 1.25 µM, OCI-C5x cells, without rucaparib
[44] = at 1.25 µM, OCI-P5x cells, with rucaparib 20 µM, 100% = cells with rucaparib alone
[45] = at 1.25 µM, OCI-P5x cells, without rucaparib
[46] = at 5 µM, OCI-C5x cells, with rucaparib 10 µM, 100% = cells with rucaparib alone
[47] = at 5 µM, OCI-C5x cells, without rucaparib
[48] = at 5 µM, OCI-P5x cells, with rucaparib 20 µM, 100% = cells with rucaparib alone
[49] = at 5 µM, OCI-P5x cells, without rucaparib

CC[C@]12C=CCN3CC[C@@]4(c5cc([C@@]6(C(=O)OC)C[C@H]7C[C@@H](C(C)(F)F)CN(Cc8c6[nH]c6ccccc86)C7)c(OC)cc5N(C)[C@H]4[C@@](O)(C(=O)OC)[C@@H]1OC(C)=O)[C@@H]32
active: AC50 [1] 78.3 nM | AC50 [2] 469 nM | AC50 [3] 1750 nM | AC50 [4] 111 nM | AC50 [5] 8330 nM | AC50 [6] 312 nM | IC50 [7] 350 nM

COCCOc1ccc2c(c1)ncn2-c1ccc2cccc(N3CCC(N)CC3)c2n1
1460: cell count [8, 14]
inactive: fold change [8, 12] 1.1 | z-score [9, 16] 0.564
0.953: fold change [8, 13]
-2.41: z-score [9, 17]
active: AC50 [1] 11800 nM | AC50 [2] 9350 nM | AC50 [3] 9340 nM | AC50 [4] 11800 nM | IC50 [7] 18600 nM
1320: cell count [8, 15]

COc1cc2c(cc1OC)CC(=O)N(CCCN(C)C[C@H]1Cc3cc(OC)c(OC)cc31)CC2
inactive: outcome [1] | outcome [2] | outcome [3] | outcome [4] | outcome [5] | outcome [6] | outcome [7]

COc1cc(N2CCC(N3CCN(C)CC3)CC2)ccc1Nc1ncc(Cl)c(Nc2ccccc2S(=O)(=O)C(C)C)n1
active: AC50 [1] 372 nM | AC50 [2] 18700 nM | AC50 [3] 661 nM | AC50 [4] 590 nM | AC50 [6] 1050 nM | IC50 [7] 2350 nM
1.02: SSMD [10]
6520: cell count [10]
inactive: plate-normalised HSF1 focus index [10] 1.07

CN(C)c1ccccc1CN1CCCN(Cc2ccccc2N(C)C)C1c1ccncc1
active: AC50 [1] 26300 nM | AC50 [2] 20900 nM
1.08: SSMD [10]
6990: cell count [10]
inactive: outcome [4] | outcome [5] | outcome [7] | plate-normalised HSF1 focus index [10] 1.07

Cc1ccc(CN2CCNCC2)cc1NC(=O)CNc1ccc(F)c(F)c1
inactive: outcome [1] | outcome [2] | outcome [3] | outcome [4] | outcome [6] | outcome [7]

COc1ccc(C2=N[C@H](c3ccc(Cl)cc3)[C@H](c3ccc(Cl)cc3)N2C(=O)N2CCNC(=O)C2)c(OC(C)C)c1
active: AC50 [1] 14800 nM | AC50 [2] 23500 nM | AC50 [3] 16600 nM | AC50 [4] 10500 nM
inactive: outcome [5] | outcome [7]

CN[C@H]1CCc2cc(OC)c(OC)c(OC)c2-c2ccc(OC)c(=O)cc21
active: AC50 [1] 105 nM | AC50 [2] 14.8 nM | AC50 [3] 132 nM | AC50 [4] 166 nM | AC50 [6] 148 nM | IC50 [7] 148 nM

O=C(O)CCNc1cc(N2CCc3ccccc3CC2)nc(-c2ccccn2)n1
inactive: outcome [1] | outcome [2] | outcome [3] | outcome [4] | outcome [5] | outcome [6] | outcome [7]

Cc1ccc(S(=O)(=O)Nc2nc3ccccc3nc2Nc2ccc3nsnc3c2)cc1
3480: cell count [8, 14]
1.38: fold change [8, 13]
3940: cell count [8, 15]
active: AC50 [2] 512 nM | viability [11, 39] 74.9% | viability [11, 48] 95.1%
0.136: z-score [9, 17]
inactive: outcome [1] | outcome [3] | outcome [6] | outcome [7] | fold change [8, 12] 0.883 | z-score [9, 16] -0.561 | viability [11, 18] 107% | viability [11, 19] 120% | viability [11, 20] 124% | viability [11, 21] 116% | viability [11, 22] 122% | viability [11, 23] 132% | viability [11, 24] 131% | viability [11, 25] 117% | viability [11, 26] 112% | viability [11, 27] 130% | viability [11, 28] 125% | viability [11, 29] 115% | viability [11, 30] 123% | viability [11, 31] 132% | viability [11, 32] 120% | viability [11, 33] 108% | viability [11, 34] 122% | viability [11, 35] 124% | viability [11, 36] 125% | viability [11, 37] 110% | viability [11, 38] 112% | viability [11, 40] 117% | viability [11, 41] 106% | viability [11, 42] 115% | viability [11, 43] 121% | viability [11, 44] 110% | viability [11, 45] 105% | viability [11, 46] 107% | viability [11, 47] 117% | viability [11, 49] 102%

CN(C(=O)c1ccc(F)cc1C(F)(F)F)C1CCN(c2nnc(-c3ccnn3C)c3ccccc23)CC1
inactive: outcome [1] | outcome [2] | outcome [3] | outcome [4] | outcome [5] | outcome [6] | outcome [7]

O=c1ncn2nc(Sc3ccc(F)cc3F)ccc2c1-c1c(Cl)cccc1Cl
6460: cell count [8, 14]
7250: cell count [8, 15]
inactive: outcome [1] | outcome [2] | outcome [3] | outcome [5] | outcome [6] | outcome [7] | fold change [8, 12] 0.89 | z-score [9, 16] -0.528
1.18: z-score [9, 17]
1.87: fold change [8, 13]

CCN(CCO)CCCOc1ccc2c(Nc3cc(CC(=O)Nc4cccc(F)c4)[nH]n3)ncnc2c1
0.586: z-score [9, 17]
1.14: SSMD [10]
0.861: fold change [8, 13]
active: AC50 [1] 235 nM | AC50 [4] 148 nM | viability [11, 31] 91.6% | viability [11, 34] 81% | viability [11, 35] 77.3% | viability [11, 37] 80.5% | viability [11, 38] 65.1% | viability [11, 39] 80.3% | viability [11, 40] 82.3% | viability [11, 41] 65.3% | viability [11, 42] 83.4% | viability [11, 43] 83% | viability [11, 44] 86.7% | viability [11, 45] 62% | viability [11, 47] 95.3% | viability [11, 48] 83.1% | viability [11, 49] 58.7%
7480: cell count [10]
2110: cell count [8, 14]
inactive: outcome [2] | outcome [5] | fold change [8, 12] 0.945 | plate-normalised HSF1 focus index [10] 1.04 | z-score [9, 16] -0.237 | viability [11, 18] 106% | viability [11, 19] 113% | viability [11, 20] 110% | viability [11, 21] 110% | viability [11, 22] 103% | viability [11, 23] 118% | viability [11, 24] 115% | viability [11, 25] 108% | viability [11, 26] 114% | viability [11, 27] 112% | viability [11, 28] 115% | viability [11, 29] 111% | viability [11, 30] 109% | viability [11, 32] 104% | viability [11, 33] 106% | viability [11, 36] 104% | viability [11, 46] 107%
2230: cell count [8, 15]
